Inconclusive results are not listed. The source made the active and inactive calls. The call rests on the fitted dose curve; in most records, active means well fitted curve in the direction sought with a large enough effect; inconclusive means small, poorly fitted or top-dose-only effect, or another doubt; inactive means no such curve, though single readings can be large; an effect the other way counts as inactive or inconclusive.
Experiments:
[1] = HPAF-II Cancer Cell Toxicity qHTS against the NCATS CANVASS Library (AID 1347346); further: nearly all actives have a fitted effect of over 55% in size
Source text: (§1) Natural products and their derivatives continue to be wellsprings of nascent therapeutic potential. However, many laboratories have limited resources for biological evaluation, leaving their previously isolated or synthesized compounds largely or completely untested. To address this issue, the Canvass library of natural products was assembled (https://tripod.nih.gov/canvass), in collaboration with academic and industry researchers, for quantitative high-throughput screening (qHTS) across a diverse set of cell-based and biochemical assays. The pure (>85% purity by liquid chromatography/mass spectrometry [LC/MS]) Canvass library of 346 natural products were submitted by 45 academic laboratories and companies around the world. […] The library was formatted into 1536-well plates and evaluated in 50 qHTS (in an 11-pnt concentration series) bioassays with broad scope of disease-relevant mechanisms. The resulting data set from 50 different assays was then systematically analyzed to identify overall trends and specific natural products with interesting biological activities. […]
Cancer Cell Toxicity protocol for cell lines COV-362, OV-KATE, OV-SAHO, UWB1.289, UWB1.289-WTBRCA1, HEK-293, HPAF-II, Panc-1005, SW1088, or U-118MG. […] 7.#Luminescence signal was acquired via the ViewLux plate reader (PerkinElmer) using a clear filter, 2 second exposure and 2x binning settings.

[2] = UWB1.289 Cancer Cell Toxicity qHTS against the NCATS CANVASS Library (AID 1347347); further: nearly all actives have a fitted effect of over 60% in size
Method in brief: (§2)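 Viability was assessed by adding CellTiter-Glo reagent to treated cultures and reading luminescence after 15min at room temperature. Treatment lasted 72 h at 37 degrees C/5% CO2, using an 11-point series on 1000 cells/well.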

[3] = OV-SAHO Cancer Cell Toxicity qHTS against the NCATS CANVASS Library (AID 1347348); further: nearly all actives have a fitted effect of over 55% in size
Method in brief: as §2

[4] = Panc-1005 Cancer Cell Toxicity qHTS against the NCATS CANVASS Library (AID 1347349); further: nearly all actives have a fitted effect of over 60% in size
Method in brief: as §2

[5] = SW1088 Cancer Cell Toxicity qHTS against the NCATS CANVASS Library (AID 1347350); further: nearly all actives have a fitted effect of over 75% in size
Method in brief: as §2

[6] = U-118MG Cancer Cell Toxicity qHTS against the NCATS CANVASS Library (AID 1347351)
Method in brief: as §2

[7] = COV-362 Cancer Cell Toxicity qHTS against the NCATS CANVASS Library (AID 1347352)
Method in brief: (§3)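 Toxicity was measured as CellTiter-Glo luminescence after 72 h exposure to an 11-point compound series. Compound was added to 1000 cells/well 4 h after seeding.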

[8] = A2780 Cisplatin Sensitive Ovarian Cancer Cell Toxicity qHTS against the NCATS CANVASS Library (AID 1347353); settings: A2780 ovarian cancer viability, ATPLite luminescence, 72 h; at 15.4 µM (top of the series); further: nearly all actives have a fitted effect of over 60% in size
Method in brief: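 Cisplatin-sensitive A2780 ovarian cells (750/well) received compound in 11 concentrations, and were incubated 72 h at 37 °C. ATP content was measured by ATPLite luminescence; bortezomib served as control.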

[9] = UWB1.289-WTBRCA1 Cancer Cell Toxicity qHTS against the NCATS CANVASS Library (AID 1347354)
Source text: as §1
Cancer Cell Toxicity COV-362, OV-KATE, OV-SAHO, UWB1.289, UWB1.289-WTBRCA1, HEK-293, HPAF-II, Panc-1005, SW1088, and U-118MG-screen protocol. […] Luminescence signal was acquired via the ViewLux plate reader (PerkinElmer) using a clear filter, 2 second exposure and 2x binning settings.

[10] = HEK-293 Cancer Cell Toxicity qHTS against the NCATS CANVASS Library (AID 1347355); settings: HEK-293 viability, CellTiter-Glo luminescence, 72 h; at 15.4 µM (top of the series); further: nearly all actives have a fitted effect of over 65% in size
Method in brief: as §3

Measured: outcome

C[C@@H]1O[C@@H](OC[C@H]2O[C@@H](Oc3c(-c4ccc(O)c(O)c4)oc4cc(O)cc(O)c4c3=O)[C@H](O)[C@@H](O)[C@@H]2O)[C@H](O)[C@H](O)[C@H]1O
inactive: all assays above

From PubChem BioAssay (NCATS)
